KinaseGlo FLuc: counter-screen: inhibitors of Kinase-Glo firefly luciferase; Kinase-Glo luciferase, ATP luminescence, 8 min; Potency, µM (doses to about 38.3 µM), without a hit: at the highest dose activity change, negative = inhibition, actives largely listed as inhibitors; actives 0.28% (n = 200,000); also: % is scaled to controls: 0 for no effect and ±100 for the full control effect; nearly all actives have a fitted effect of over 60% in size
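Compound is pinned into ATP-containing buffer (10 uM ATP, imidazole pH 7.2, 7 mM MgCl2). Kinase-Glo luciferase reagent is then added. Light output is recorded following an 8-min room-temperature incubation.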
FLuc modulator: inhibits or activates purified firefly luciferase, miR-21 counter-screen; P08659; purified FLuc, Km substrates, luminescence inhibition; Potency, µM (top dose mostly 57.5 µM), for the others: at the top dose activity change, negative = inhibition, most hits filed as inhibitors; actives 6.9% (n = 360,000); AID 588342;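 also: plate controls were vehicle for no effect and reference inhibitor for full effect; nearly all actives have a fitted effect of over 55% in size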
Target sequence (P08659 whole entry, looked up): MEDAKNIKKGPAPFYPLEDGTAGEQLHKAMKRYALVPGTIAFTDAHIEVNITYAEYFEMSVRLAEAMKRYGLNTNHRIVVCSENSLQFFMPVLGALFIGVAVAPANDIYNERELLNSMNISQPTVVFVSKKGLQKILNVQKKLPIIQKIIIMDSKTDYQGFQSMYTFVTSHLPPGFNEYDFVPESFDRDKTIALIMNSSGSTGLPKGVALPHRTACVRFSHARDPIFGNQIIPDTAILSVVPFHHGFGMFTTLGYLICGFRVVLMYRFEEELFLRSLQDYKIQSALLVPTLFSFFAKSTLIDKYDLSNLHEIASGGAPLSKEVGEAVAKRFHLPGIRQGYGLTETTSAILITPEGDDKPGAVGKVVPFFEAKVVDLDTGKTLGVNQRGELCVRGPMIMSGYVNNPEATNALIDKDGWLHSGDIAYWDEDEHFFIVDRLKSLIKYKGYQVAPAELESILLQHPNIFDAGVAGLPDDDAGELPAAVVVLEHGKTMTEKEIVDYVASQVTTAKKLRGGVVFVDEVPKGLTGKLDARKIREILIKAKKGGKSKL
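Purified P. pyralis luciferase, 10 nM final, with Km-level 10 uM D-luciferin and 10 uM ATP in 50 mM Tris acetate pH 7.5, 10 mM Mg acetate, 0.01% Tween-20, 0.05% BSA; 6-point qHTS titration about 60 µM downward; luminescence read.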
NPC1 promoter act: NPC1 promoter activation | Potency, µM (series often up to 9.22 µM), for the others: at the top dose activation, hits mostly activators | actives 2.4% (n = 320,000) | Huh7 NPC1 promoter luciferase reporter, 24 h; also: % of control where 0% means no effect; nearly all actives have a fitted effect of over 60% in size
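Stably transfected Huh7 (NPC1 promoter→luciferase), 1500 cells/well in Opti-MEM + 10% FBS, 2 h settle, then compound 24 h at 37 °C. Luminescence after 10 min with Amplite reagent.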
SMN2 splice up: enhancers of SMN2 splice variant expression | Potency, µM (series often up to 46.1 µM), for the others: top-dose activity change, positive = activation, hits mostly activators | actives 2.8% (n = 210,000) | HEK293 SMN2-luciferase splicing reporter, luminescence, 30-36 h; also: % of control where 0% means no effect; nearly all actives have a fitted effect of over 55% in size
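qHTS luciferase splicing reporter: luminescence rises when SMN2 exon 7 is included in transfected HEK293 cells. Compound exposure lasted 30-36 h at 37C, with 4.5 mM final sodium butyrate as control, followed by a ONE-Glo read.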
ELG1 genotoxic: genotoxicity induction in ELG1-luciferase HEK293T cells; Potency, µM (top dose mostly 46 µM), for inactives: top-dose activity change, positive = activation, actives largely listed as activators; actives 1.3% (n = 330,000); AID 504466; HEK293T ELG1-luciferase reporter, luminescence, 16 h; also: % of control where 0% means no effect; nearly all actives have a fitted effect of over 60% in size
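Genotoxic stress is detected as increased luminescence from luciferase-tagged ELG1 in HEK293T cells, measured with ONE-Glo after a 16 hr treatment at 37 °C.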
Rab9 prom act: activators of Rab9 promoter | Huh7 Rab9 promoter-luciferase reporter, luminescence, 24 h | Potency, µM (series often up to 9.22 µM), inactives show at the highest dose activation, negative = inhibition, actives largely listed as activators | actives 2.8% (n = 320,000) | AID 485297; also: % of control where 0% means no effect; nearly all actives have a fitted effect of over 60% in size
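Huh7 cells stably carrying a Rab9 promoter-luciferase reporter, 1500 cells per well in OP-MEM I with 10% FBS, treated with compound 24 hours at 37C. Luciferase activity read by luminescence after 10 minutes with Amplite reagent.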
Starred values were filed as active, the others as inactive; ? = inconclusive; nt = no result given; [ ] = another dose, or the depositor's remark. Compounds with a hit are over-represented: about 7.3% of the library has one in this group of screens. Calls follow the shape of the dose curve; as a rule, active = well fitted curve in the direction sought with a large enough effect; inconclusive = small, poorly fitted or top-dose-only effect, or another doubt; inactive = no such curve, though single readings can be large; an effect the other way counts as inactive or inconclusive. Potency is read from the fitted curve at half-maximal effect.

SMILES	KinaseGlo FLuc	FLuc modulator	NPC1 promoter act	SMN2 splice up	ELG1 genotoxic	Rab9 prom act
Cc1ccc(O)c(NC(=O)c2cccc(S(=O)(=O)N3CCCCC3)c2)c1	0%	-9%	0%	4.5µM*	-1%	-2%
O=C1/C(=C\c2cccnc2)Sc2ccccc21	-8%	6.7µM*	0%	13%	?	2%
Cc1cccc(NCc2nc3ccccc3n2CCOc2ccccc2C)c1	nt	1%	nt	-41%	nt	nt
Cc1cc(C)c2oc(-c3ccc(Cl)c(NC(=O)c4ccc(C#N)cc4F)c3)nc2c1	-4%	17µM*	-4%	?	9%	-16%
Cc1ccc(-c2nc3ccc(Cl)cc3n2OC(C)C(=O)O)cc1 (configuration not stated)	-1%	11µM*	0%	?	?	0%
O=C(CSc1nnc(COc2ccc(Cl)cc2Cl)o1)Nc1ccccn1	nt	?	1%	nt	1%	-3%
Cc1cc(C(=O)Cn2nnc3ccccc3c2=O)c(C)n1Cc1cccs1	-2%	0.6µM*	0.35µM*	0%	2.6µM*	0.45µM*
COc1ccc(/C=N/NC(=O)c2cc(-c3cccnc3)nc3ccccc23)c(OC)c1	-3%	-14%	1%	-27%	0%	-6%
COC(=O)c1ccc2nc(NC(=O)CCS(=O)(=O)c3ccccc3)sc2c1	nt	-8%	3%	nt	17%	7%
O=C(Nc1ccc(Cl)cc1)Nc1cccc(C(=O)O)c1	-3%	0.067µM*	0.089µM*	nt	-9%	0.25µM*
Cc1sc(NC(=O)/C=C/c2ccco2)c(C(=O)O)c1C	nt	5.4µM*	?	nt	?	?
O=C(c1ccc(CSc2nc3ccncc3n2Cc2ccccc2)cc1)N1CCCCCC1	nt	17µM*	nt	-28%	nt	nt
Cc1ccc(CCNC(=O)c2ccc(CSCc3ccccc3C)o2)cc1	nt	-17%	nt	nt	nt	nt
COc1cc2c(C#N)c(N3CCN(c4ccccc4OC)CC3)nc(N)c2c(N)n1	-1%	24µM*	0%	-21%	-9%	-8%
CC(=O)N1N=C(c2cccnc2)OC1c1ccc(C(C)C)cc1 (configuration not stated)	7%	?	-2%	10%	10%	-8%
Cc1csc(SCC(=O)Nc2sccc2C(N)=O)n1	-15%	?	?	13µM*	?	?
O=C(Nc1ccccc1NC(=O)c1c(F)cccc1F)c1c(F)cccc1F	nt	-2%	1%	nt	-2%	-9%
Nc1c(-c2ccccc2)cnc2c(-c3ccccc3)cnn12	nt	0.24µM*	0.32µM*	nt	0.73µM*	0.11µM*
CCOC(=O)C1CCN(C(=O)c2cc3ccc(OC)cc3[nH]2)CC1	nt	-19%	?	nt	8%	?
O=C(/C=C/c1ccc([N+](=O)[O-])cc1)Nc1ncc([N+](=O)[O-])s1	-11%	0.12µM*	0.05µM*	0.5µM*	?	0.79µM*
CC1CCN(C(=O)c2cc(-c3ccccc3O)on2)CC1	3%	2.7µM*	2.5µM*	?	2.6µM*	3.2µM*
Cc1[nH][nH]c(=O)c1C(c1ccc(-c2cccc(Cl)c2)o1)c1c(C)[nH][nH]c1=O	nt	-20%	-2%	nt	-2%	-2%
CC(C)CN(CC(C)C)S(=O)(=O)c1ccc(C(=O)Nc2sc3c(c2C(N)=O)CCN(C(C)C)C3)cc1	nt	0%	nt	nt	nt	nt
CC(C)N=C1NN=C(c2cccs2)CS1	?	24µM*	3.2µM*	11µM*	?	0.79µM*
COc1cccc(CNC(=O)CSC2=Nc3ccccc3N=C(c3ccc(F)cc3)C2)c1	nt	-14%	nt	nt	nt	nt
SMILES	KinaseGlo FLuc	FLuc modulator	NPC1 promoter act	SMN2 splice up	ELG1 genotoxic	Rab9 prom act
O=C(NC1CCCC1)c1ccc(CSc2nc3cccnc3n2Cc2ccc(F)cc2)cc1	nt	-8%	nt	nt	nt	nt
CCCCC(=O)Nc1cccc(-c2cn3ccccc3n2)c1	nt	12µM*	30%	nt	6%	22%
COc1ccc(C(=O)N/C(=C\c2ccccc2)C(=O)Nc2cccc(C(=O)O)c2)cc1	nt	-1%	-4%	nt	-2%	5%
CS/C(N)=N/C(=S)Nc1cccc(Cl)c1	nt	19µM*	?	nt	9%	?
Cc1ccc(NC(=O)c2ccc(OC(=O)COc3ccc(Cl)c(C)c3)cc2)cc1	3%	?	2.2µM*	13µM*	?	3.5µM*
O=C(O)CCSc1nc2ccccc2s1	4%	21µM*	-4%	-32%	-13%	0%
Cc1ccc(-n2[nH]c(C)c(C=NC34CN5CN(CN(C5)C3)C4)c2=O)cc1C	-10%	-6%	nt	12%	nt	nt
O=C(OCc1nc2ccccc2s1)c1cnccn1	-7%	11µM*	-2%	-4%	?	4%
COc1ccc(C(=O)NCCn2cc(SCC(N)=O)c3ccccc32)cc1	nt	15µM*	12%	nt	4%	22%
Cc1ccc(OCC(=O)NCc2ccccn2)c(Br)c1	1%	17µM*	?	26%	?	?
O=C(N/N=C/c1ccc(Cl)cc1Cl)c1cccc(F)c1	-15%	3.4µM*	1.8µM*	?	?	2µM*
CCC(CC)c1nn2c(=O)cc(COc3ccc(NC(=O)c4ccccc4C)cc3)nc2s1	nt	-3%	nt	8%	nt	nt
COc1ccc(C(=O)N/N=C2\CCc3ccccc32)cc1OC	-2%	-11%	4%	?	14%	-32%
COc1ccc(-c2ccc(SCC(=O)c3cccs3)nn2)cc1	1%	11µM*	12%	13µM*	?	27%
O=C(c1cc(-c2ccccc2O)on1)N1CCc2ccccc2C1	0%	?	-5%	21%	16%	6%

High-throughput results as filed in PubChem.
